From PubChem BioAssay come the findings set out here.

A word on the IC50: it is the concentration at which inhibition is half-maximal. One may read the viability as a read-out of living cells in per cent, often relative to untreated cells. Broadly, the AC50 is the concentration at which the activity in the assay is half-maximal.

Assay [1] is described as follows: growth inhibition of DIPG cells – cell-based, MIPE5.0 library, qHTS (AID 1347068; cut-off not given, nearly all actives have IC50 up to about 30 µM;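 for IC50: cells exposed to compound for 48 hours before viability readout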). The settings on record: SU-DIPG-XXV viability. (In qHTS, concentration-response curves come from the screen itself.)
A short description of assay [2]: drug combination growth inhibition, ovarian cancer – cell-based, oncology-focused library, rucaparib conditional, profiling panel (AID 1508598). The settings on record: patient-derived ovarian cancer cells, CellTiter-Glo viability, 144 h, active compounds read low. (In general: Cellular ATP, detected with luciferase, serves as a proxy for viable cell number.)
Assay [3] is described as follows: viability loss in pontine glioma line – cell-based, SU-DIPG-XIII, MIPE4.0, CellTiter-Glo, qHTS, dose response (AID 1347061; cut-off not given, nearly all actives have AC50 up to about 37 µM;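 note: cells exposed to compound for 48 hours before readout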). The conditions noted are these: CellTiter-Glo ATP luminescence.
A short description of assay [4]: viability loss in pontine glioma line – cell-based, JHH-DIPG-1, MIPE4.0, CellTiter-Glo, qHTS, dose response (AID 1347062; cut-off not given, nearly all actives have AC50 up to about 27 µM;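 for AC50: cells exposed to compound for two days before readout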). The conditions noted are these: JHH-DIPG-1 viability, CellTiter-Glo ATP luminescence.
The nature of assay [5]: viability loss in pontine glioma line – cell-based, SU-DIPG-IV, MIPE4.0, CellTiter-Glo, qHTS, dose response (AID 1347063; cut-off not given, nearly all actives have AC50 up to about 30 µM;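 note: compound exposure lasted 48 hours before the viability readout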). The settings on record: CellTiter-Glo ATP luminescence.
Assay [6] can be described thus: viability loss in pontine glioma line – cell-based, SU-DIPG-XIII, MIPE5.0, CellTiter-Glo, qHTS, dose response (AID 1347064; cut-off not given, nearly all actives have AC50 up to about 23 µM;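 for AC50: cells exposed to compound for 48 hours before the viability read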). The conditions noted are these: CellTiter-Glo ATP luminescence.
A short description of assay [7]: viability loss in pontine glioma line – cell-based, SU-DIPG-XXV, MIPE5.0, CellTiter-Glo, qHTS, dose response (AID 1347065; cut-off not given, nearly all actives have AC50 up to about 26 µM;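 note: cells exposed to compound for 48 hours before ATP readout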). The conditions noted are these: CellTiter-Glo ATP luminescence.
Assay [8] is described as follows: JHH-DIPG-1 glioma cell viability, MIPE5.0 library, CellTiter-Glo luminescence, qHTS (AID 1347067; cut-off not given, nearly all actives have AC50 up to about 26 µM;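 note: cells exposed to compound for 48 hours before readout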). The settings on record: JHH-DIPG-1 glioma viability, CellTiter-Glo ATP luminescence.
A short description of assay [9]: growth inhibition of DIPG cells – cell-based, MIPE4.0 library, CellTiter-Glo luminescence, qHTS (AID 1347066; cut-off not given, nearly all actives have AC50 up to about 30 µM;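 note: cells exposed to compound for 48 hours before readout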). The conditions noted are these: SU-DIPG-VI viability, CellTiter-Glo ATP luminescence.

Results filed as inconclusive are left out. Calls of active or inactive are those of the source.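 Rule for the calls, unless noted: active = normalized viability below 100% at a tested concentration; inactive = the rest.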

`Cc1cc2c(F)c(Oc3ncnn4cc(OC[C@@H](C)O)c(C)c34)ccc2[nH]1`: the IC50 in [1] was 14.8 µM (active). The viability is 117% (inactive) in assay [2] (at 0.000305 µM, OCI-C5x cells, with rucaparib 10 µM, 100% = cells with rucaparib alone); 131% (inactive) in assay [2] (at 0.000305 µM, OCI-C5x cells, without rucaparib); 112% (inactive) in [2] (at 0.000305 µM, OCI-P5x cells, with rucaparib 20 µM, 100% = cells with rucaparib alone); 105% (inactive) in [2] (at 0.000305 µM, OCI-P5x cells, without rucaparib); 131% (inactive) in assay [2] (at 0.00122 µM, OCI-C5x cells, with rucaparib 10 µM, 100% = cells with rucaparib alone); 128% (inactive) in [2] (at 0.00122 µM, OCI-C5x cells, without rucaparib). Also, the viability in assay [2] (at 0.00122 µM, OCI-P5x cells, with rucaparib 20 µM, 100% = cells with rucaparib alone) is 112% (inactive); in [2] (at 0.00122 µM, OCI-P5x cells, without rucaparib) it was 109% (inactive); in [2] (at 0.00488 µM, OCI-C5x cells, with rucaparib 10 µM, 100% = cells with rucaparib alone), 125% (inactive); in assay [2] (at 0.00488 µM, OCI-C5x cells, without rucaparib) it was 126% (inactive); in assay [2] (at 0.00488 µM, OCI-P5x cells, with rucaparib 20 µM, 100% = cells with rucaparib alone) it was 108% (inactive); in [2] (at 0.00488 µM, OCI-P5x cells, without rucaparib) it was 99.9% (active). The viability in [2] (at 0.0195 µM, OCI-C5x cells, with rucaparib 10 µM, 100% = cells with rucaparib alone) was 111% (inactive); in assay [2] (at 0.0195 µM, OCI-C5x cells, without rucaparib), 124% (inactive); in assay [2] (at 0.0195 µM, OCI-P5x cells, with rucaparib 20 µM, 100% = cells with rucaparib alone), 110% (inactive); in [2] (at 0.0195 µM, OCI-P5x cells, without rucaparib), 102% (inactive); in [2] (at 0.0781 µM, OCI-C5x cells, with rucaparib 10 µM, 100% = cells with rucaparib alone), 123% (inactive); in assay [2] (at 0.0781 µM, OCI-C5x cells, without rucaparib) it was 141% (inactive). In addition, the viability in assay [2] (at 0.0781 µM, OCI-P5x cells, with rucaparib 20 µM, 100% = cells with rucaparib alone) is 99% (active); in assay [2] (at 0.0781 µM, OCI-P5x cells, without rucaparib), 108% (inactive); in assay [2] (at 0.313 µM, OCI-C5x cells, with rucaparib 10 µM, 100% = cells with rucaparib alone), 122% (inactive); in assay [2] (at 0.313 µM, OCI-C5x cells, without rucaparib), 129% (inactive); in assay [2] (at 0.313 µM, OCI-P5x cells, with rucaparib 20 µM, 100% = cells with rucaparib alone) it was 113% (inactive); in [2] (at 0.313 µM, OCI-P5x cells, without rucaparib), 106% (inactive). Moreover, the viability is 117% (inactive) in assay [2] (at 1.25 µM, OCI-C5x cells, with rucaparib 10 µM, 100% = cells with rucaparib alone); 135% (inactive) in assay [2] (at 1.25 µM, OCI-C5x cells, without rucaparib); 109% (inactive) in assay [2] (at 1.25 µM, OCI-P5x cells, with rucaparib 20 µM, 100% = cells with rucaparib alone); 102% (inactive) in [2] (at 1.25 µM, OCI-P5x cells, without rucaparib); 122% (inactive) in assay [2] (at 5 µM, OCI-C5x cells, with rucaparib 10 µM, 100% = cells with rucaparib alone); 139% (inactive) in [2] (at 5 µM, OCI-C5x cells, without rucaparib). The viability in assay [2] (at 5 µM, OCI-P5x cells, with rucaparib 20 µM, 100% = cells with rucaparib alone) was 109% (inactive); in [2] (at 5 µM, OCI-P5x cells, without rucaparib) it was 97.4% (active).

For `CCOC(=O)[C@@H](N)CCC(=O)N[C@@H](CSCc1ccccc1)C(=O)N[C@@H](C(=O)OCC)c1ccccc1`, the call in assay [3], in assay [4], in assay [5] and in assay [1] was inactive. Further, the results for the AC50 in assay [6], in assay [7] and in assay [8] were 18.6 µM (active), 26.3 µM (active) and 23.5 µM (active), respectively.

On to `O=C(CC12CC3CC(CC(C3)C1)C2)Nc1cccc2nc(NCCNCCO)ccc12`, for which the AC50 is 14.8 µM (active) in [3], 20.9 µM (active) in [4] and 10.5 µM (active) in [5]. For the same compound, the compound was called inactive in [6].

As to `CC(C)NC[C@@H](C(=O)N1CCN(c2ncnc3c2[C@H](C)C[C@H]3O)CC1)c1ccc(Cl)cc1`, the concentration at half-maximal activity (AC50) in assay [3] was 11.8 µM (active); in assay [4], 23.5 µM (active); in [5], 7.43 µM (active); in [6], 4.68 µM (active); in assay [7], 5.25 µM (active); in assay [9] it was 2.64 µM (active).
